This note sets out measurements from PubChem BioAssay (EPA / NIEHS).

Where a structure was tested more than once in an assay, its records may differ in their call. The source made the active and inactive calls. The calls were made as follows: active = hit-call score of the fitted dose curve at least 0.9, where 1 is the maximum; inactive = score below 0.9.

Read-out in experiment [1]: Matrix Metallopeptidase 1 (MMP1), MMP1 (gene 4312)
Briefly: BSK_BF4T_MMP1: BioMAP Diversity Plus: BF4T Assay for Matrix Metallopeptidase 1 (MMP1) Biomarker Activity (AID 2284270). Particulars: primary human bronchial epithelial cells with fibroblasts. The gist of the method: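 MMP-1 quantified by ELISA in primary human bronchial epithelial/dermal fibroblast co-cultures, 24 hours post-dosing, with DMSO as baseline; parallel sulforhodamine B staining (560 nm) tracks overt cytotoxicity.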

Read-out in experiment [2]: Matrix Metallopeptidase 3 (MMP3), MMP3 (gene 4314)
In words: BSK_BF4T_MMP3: BioMAP Diversity Plus: BF4T Assay for Matrix Metallopeptidase 3 (MMP3) Biomarker Activity (AID 2284271). The settings on record: primary human bronchial epithelial cells with fibroblasts. In short, it runs like this:
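MMP-3 level read by ELISA after 24 h chemical exposure of bronchial epithelial cell/dermal fibroblast co-cultures, fitted upward relative to DMSO. Parallel cultures stained with 0.1% SRB after TCA fixation gauge overt cytotoxicity.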

Read-out in experiment [3]: Tissue plasminogen activator (tPA), PLAT (gene 5327)
Briefly: BSK_BF4T_tPA: BioMAP Diversity Plus: BF4T Assay for Tissue plasminogen activator (tPA) Biomarker Activity (AID 2284272). Particulars: primary human bronchial epithelial cells with fibroblasts. The gist of the method: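 tPA level quantified by ELISA at 24 h post-treatment in bronchial epithelial/dermal fibroblast co-cultures, gain of signal scored against DMSO baseline. Parallel cultures stained with 0.1% SRB (560 nm) to flag overt cytotoxicity.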

Read-out in experiment [4]: Plasminogen Activator Inhibitor-1 (PAI1), SERPINE1 (gene 5054)
Briefly: BSK_BF4T_PAI1: BioMAP Diversity Plus: BF4T Assay for Plasminogen Activator Inhibitor-1 (PAI1) Biomarker Activity (AID 2284273). Particulars: primary human bronchial epithelial cells with fibroblasts. In short, it runs like this:
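PAI-1 levels quantified by ELISA 24 h post-dosing in bronchial epithelial cell plus dermal fibroblast cultures. Signal gain referenced to DMSO baseline. Sulforhodamine B total-protein staining of parallel wells checked cytotoxicity.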

Read-out in experiment [5]: urokinase Plasminogen Activator (uPA), PLAU (gene 5328)
Briefly: BSK_BF4T_uPA: BioMAP Diversity Plus: BF4T Assay for urokinase Plasminogen Activator (uPA) Biomarker Activity (AID 2284275). The settings on record: primary human bronchial epithelial cells with fibroblasts. The gist of the method:
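uPA levels measured by ELISA at 24 hours in BF4T cultures (bronchial epithelial cells plus dermal fibroblasts) and compared with DMSO; cytotoxicity tracked in parallel cultures by sulforhodamine B staining.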

Read-out in experiment [6]: Matrix Metallopeptidase 9 (MMP9), MMP9 (gene 4318)
In words: BSK_BF4T_MMP9: BioMAP Diversity Plus: BF4T Assay for Matrix Metallopeptidase 9 (MMP9) Biomarker Activity (AID 2284276). Particulars: primary human bronchial epithelial cells with fibroblasts. The gist of the method: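 MMP-9 levels were measured by ELISA after 24 h exposure of bronchial epithelial cell/dermal fibroblast co-cultures, with DMSO as baseline. Parallel cultures were stained with 0.1% SRB after TCA fixation, read at 560 nm, to flag overt cytotoxicity.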

Read-out in experiment [7]: Interferon-inducible T-cell alpha chemoattractant (ITAC), CXCL11 (gene 6373)
Briefly: BSK_BE3C_ITAC: BioMAP Diversity Plus: BE3C Assay for Interferon-inducible T-cell alpha chemoattractant (ITAC) Biomarker Activity (AID 2284279). Particulars: primary human bronchial epithelial cells. In short, it runs like this: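 ELISA read-out of I-TAC after 24 h chemical dosing of human lung primary bronchial epithelial cells; gain-of-signal fit vs DMSO baseline. Parallel SRB total-protein staining (0.1% SRB, 10% TCA fixation, 560 nm) assessed cytotoxicity.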

Read-out in experiment [8]: Epidermal growth factor receptor (EGFR), EGFR (gene 1956)
Briefly: BSK_BE3C_EGFR: BioMAP Diversity Plus: BE3C Assay for Epidermal growth factor receptor (EGFR) Biomarker Activity (AID 2284281). Particulars: primary human bronchial epithelial cells. In short, it runs like this:
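Human primary bronchial epithelial cells were exposed to compound for 24 h, and cell-surface EGFR was then quantified by ELISA. Activity was fitted in the positive direction against the DMSO vehicle baseline.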

Read-out in the next experiment: KRT18 (gene 3875)
Briefly: BSK_BE3C_Keratin818: BioMAP Diversity Plus: BE3C Assay for Keratin 818 Biomarker Activity (AID 2284282). The settings on record: primary human bronchial epithelial cells. The gist of the method: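 ELISA read-out of Keratin 8/18 in BE3C human bronchial epithelial cultures, 24 h post-dosing; positive-direction fit vs DMSO baseline.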

Read-out in experiment [9]: Matrix Metallopeptidase 9 (MMP9), MMP9 (gene 4318)
In words: BSK_BE3C_MMP9: BioMAP Diversity Plus: BE3C Assay for Matrix Metallopeptidase 9 (MMP9) Biomarker Activity (AID 2284283). Particulars: primary human bronchial epithelial cells. In short, it runs like this: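 Human primary bronchial epithelial cells exposed 24 h to compound. MMP9 quantified by ELISA. SRB total-protein staining of parallel cultures assesses cytotoxicity. Positive-direction fit relative to DMSO.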

Read-out in experiment [10]: Plasminogen activator inhibitor-1 (PAI1), SERPINE1 (gene 5054)
Briefly: BSK_CASM3C_PAI1: BioMAP Diversity Plus: CASM3C Assay for Plasminogen activator inhibitor-1 (PAI1) Biomarker Activity (AID 2284284). The settings on record: primary human coronary artery smooth muscle cells.

Read-out in experiment [11]: Monocyte Chemoattractant Protein-1 (MCP1), CCL2 (gene 6347)
In words: BSK_hDFCGF_MCP1: BioMAP Diversity Plus: hDFCGF Assay for Monocyte Chemoattractant Protein-1 (MCP1) Biomarker Activity (AID 2284285). Particulars: primary human foreskin fibroblasts. In short, it runs like this:
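MCP-1 ELISA readout was taken 24 hours after dosing primary human dermal fibroblasts in the hDFCGF system, with DMSO as baseline. Parallel sulforhodamine B staining of total protein tracked overt cytotoxicity.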

Read-out in experiment [12]: Vascular cell adhesion molecule 1 (VCAM1), VCAM1 (gene 7412)
In words: BSK_IMphg_VCAM1: BioMAP Diversity Plus: IMphg Assay for Vascular cell adhesion molecule 1 (VCAM1) Biomarker Activity (AID 2284286). Particulars: primary human endothelial cells with macrophages. In short, it runs like this: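 ELISA read-out of VCAM-1 on venular endothelial cell/macrophage co-cultures at 24 h post-treatment, with DMSO as baseline and positive-direction fitting. Parallel sulforhodamine B total-protein staining (560 nm) served as the overt cytotoxicity measure.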

Read-out in experiment [13]: Intercellular Adhesion Molecule 1 (ICAM1), ICAM1 (gene 3383)
In words: BSK_hDFCGF_ICAM1: BioMAP Diversity Plus: hDFCGF Assay for Intercellular Adhesion Molecule 1 (ICAM1) Biomarker Activity (AID 2284287). The settings on record: primary human foreskin fibroblasts. The gist of the method: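 ICAM-1 ELISA readout 24 h after dosing, DMSO as baseline, in human dermal foreskin fibroblast cultures. Cytotoxicity checked in parallel wells by SRB staining (0.1% SRB, 10% TCA fixation, 560 nm).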

Read-out in the next experiment: CD40, CD40 (gene 958)
Briefly: BSK_IMphg_CD40: BioMAP Diversity Plus: IMphg Assay for CD40 Biomarker Activity (AID 2284288). Particulars: primary human endothelial cells with macrophages. The gist of the method:
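ELISA read-out of cell-surface CD40 at 24 h in human venular endothelial cell/macrophage co-cultures. Activity fitted in the positive direction against DMSO; parallel SRB staining (560 nm) gauges overt cytotoxicity.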

Read-out in experiment [14]: Interleukin-8 (IL8), CXCL8 (gene 3576)
Briefly: BSK_IMphg_IL8: BioMAP Diversity Plus: IMphg Assay for Interleukin-8 (IL8) Biomarker Activity (AID 2284277). Particulars: primary human endothelial cells with macrophages. The gist of the method:
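IL-8 levels were measured by ELISA 24 h after dosing in primary human venular endothelial cell–macrophage cultures, referenced to DMSO; parallel SRB staining monitored overt cytotoxicity.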

Read-out in experiment [15]: Intercellular Adhesion Molecule 1 (ICAM1), ICAM1 (gene 3383)
Briefly: BSK_BE3C_ICAM1: BioMAP Diversity Plus: BE3C Assay for Intercellular Adhesion Molecule 1 (ICAM1) Biomarker Activity (AID 2284278).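 Also: cell-surface ICAM-1 protein level quantified by ELISA.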 The settings on record: primary human bronchial epithelial cells. In short, it runs like this:
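ELISA read-out of ICAM-1 on human lung bronchial epithelial primary cells, 24 h post-dosing; positive-direction curve fit, DMSO = baseline. SRB total-protein staining of parallel cultures flagged overt cytotoxicity.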

Read-out in experiment [16]: Interleukin-8 (IL8), CXCL8 (gene 3576)
In words: BSK_BE3C_IL8: BioMAP Diversity Plus: BE3C Assay for Interleukin-8 (IL8) Biomarker Activity (AID 2284280). Particulars: primary human bronchial epithelial cells. The gist of the method: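 Primary human bronchial epithelial cells (BE3C system) were exposed to test chemical for 24 h, and IL-8 levels were then measured by ELISA. Activity was fitted in the positive (gain-of-signal) direction against a DMSO negative-control baseline.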

A short description of experiment [17]: BSK_BF4T_SRB: Viability Assessment in the BioMAP Diversity Plus: BF4T Assay (AID 2284274). Particulars: primary human bronchial epithelial cells with fibroblasts. In short, it runs like this:
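Cytotoxicity measured as total protein: cells fixed with 10% TCA, stained with 0.1% SRB, read at 560 nm. Bronchial epithelial/dermal fibroblast co-culture, 24 h after dosing, with positive-direction fitting relative to DMSO.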

In the case of `O=S(=O)(OCC(F)(F)F)C(F)(F)C(F)(F)C(F)(F)C(F)(F)F`, the result in [1], in experiment [2], in experiment [3], in experiment [4], in [5] and in [6] was inactive. For the same molecule, the result (in [7]; in [8]; with KRT18 (gene 3875); in [9]; in experiment [10]; in experiment [11]) was inactive. The outcome in [12] is “inactive”; in experiment [13], “inactive”; in the experiment with CD40, CD40 (gene 958) it was “inactive”. Further, the concentration at half-maximal activity (AC50) – broadly, the midpoint of the concentration-response curve, whichever way the signal moves – in experiment [9] is 6.24 µM (active).
With `O=C(O)CCC(F)(F)C(F)(F)C(F)(F)F`, the result in experiment [1], in [3], in [4], in experiment [5], in experiment [6] and in experiment [14] was inactive. In addition, the outcome (in [15]; in [7]; in experiment [8]; in the experiment with KRT18 (gene 3875); in experiment [9]; in experiment [10]) was inactive. Besides, the outcome in experiment [11] is “inactive”; in experiment [12], “inactive”; in experiment [13] it was “inactive”; in the experiment with CD40, CD40 (gene 958) it was “inactive”. In the experiment with CD40, CD40 (gene 958), the AC50 is 0.22 µM (active).
As for `CO[Si](C)(CCC(F)(F)C(F)(F)C(F)(F)C(F)(F)C(F)(F)C(F)(F)F)OC`, the result in [1], in experiment [2], in experiment [3], in experiment [4], in experiment [5] and in experiment [6] was inactive. Further, the outcome (in experiment [15]; in experiment [7]; in experiment [16]; in experiment [8]; with KRT18 (gene 3875); in experiment [9]) was inactive. The outcome in experiment [10] is “inactive”; in experiment [11] it was “inactive”; in experiment [12], “inactive”; in experiment [13], “inactive”; in the experiment with CD40, CD40 (gene 958) it was “inactive”.
For `FC(F)(F)C(F)(F)C(F)(F)C(F)(F)C(F)(F)C(F)(F)C(F)(F)CCI`, the outcome in experiment [1], in experiment [3], in experiment [4], in experiment [5], in experiment [6] and in experiment [14] was inactive. In addition, the result (in experiment [7]; in experiment [8]; in the experiment with KRT18 (gene 3875); in [9]; in [10]; in experiment [11]) was inactive. Also, the outcome in [12] is “inactive”; in experiment [13] it was “inactive”; with CD40, CD40 (gene 958), “inactive”.
Turning to `O=C(F)C1(F)C(F)(F)C(F)(F)C(F)(F)C(F)(F)C1(F)F`, the result in experiment [1], in experiment [3], in [4], in [17], in experiment [5] and in experiment [6] was inactive. In addition, the result (in experiment [7]; in [16]; in experiment [8]; with KRT18 (gene 3875); in experiment [9]; in experiment [10]) was inactive. The outcome was “inactive” in [11]; “inactive” in experiment [12]; “inactive” in [13]; “inactive” in the experiment with CD40, CD40 (gene 958).
In the case of `O=C(O)C(F)(F)C(F)(F)C(F)(F)C(=O)O`, the outcome in experiment [1], in experiment [2], in experiment [3], in experiment [4], in experiment [17] and in experiment [5] was inactive. Besides, the outcome (in experiment [6]; in experiment [15]; in experiment [7]; in experiment [8]; in the experiment with KRT18 (gene 3875); in experiment [9]) was inactive. Moreover, the outcome was “inactive” in experiment [10]; “inactive” in experiment [11]; “inactive” in experiment [12]; “inactive” in [13]; “inactive” in the experiment with CD40, CD40 (gene 958). In addition, the AC50 with CD40, CD40 (gene 958) was 43.1 µM (active).
